# From article PMC12431657, “Discovery and mechanistic insights of dibenzoylmethane as a broad spectrum inhibitor of coronavirus” (PLOS Pathogens, 2025)
# Structures can show the parent of a compound that is named as a salt. Where two headings read alike, the source gives them in different places. About 95 (3%) of roughly 3,300 compounds showed an effect of 50% or more. What follows is part of a selection rich in strong results, with near analogues and random picks from the rest.
# Test system: HCoV-229E
# Set-up: species or system Huh-7; HTS, protection from HCoV-229E induced cell death, luminescent cell viability (CellCounting-Lite 2.0), inhibition rate
# Conditions: 24 h post infection, 1 h compound pre-incubation, 10 µM, inhibitor
SMILES,229E Inhibition rate,"229E Inhibition rate (229E Inhibition rate, 24 h)"
C=C1C=CC(C(C)C)CC1 (stereo not drawn) [β-Phellandrene],51.8%,
CC(C)=CC[C@]12Oc3cc(O)c([C@H]4C=C(C)C[C@H](c5ccc(O)cc5O)[C@H]4C(=O)c4ccc(O)cc4O)c(O)c3C(=O)[C@@]1(O)Oc1cc(O)ccc12 [Sanggenon C],43.3%,
COC(=O)[C@H]1[C@H]2C[C@H]3c4[nH]c5ccccc5c4CCN3C[C@H]2CC[C@@H]1O [Rauwolscine (hydrochloride)],43.9%,
COC(=O)C1=CO[C@@H](C)[C@H]2CN3CC[C@]4(C(=O)Nc5ccccc54)[C@@H]3C[C@H]12 [Mitraphylline],5.5%,
COC(=O)C1=CO[C@@H](C)[C@@H]2CN3CC[C@@]4(C(=O)Nc5ccccc54)[C@@H]3C[C@H]12 [Isopteropodine],13.3%,
COC(=O)[C@@H]1[C@H]2C[C@H]3c4[nH]c5ccccc5c4CCN3C[C@@H]2CC[C@@H]1O [Yohimbine (Hydrochloride)],,36%
COC(=O)[C@@H]1[C@H]2C[C@H]3c4[nH]c5ccccc5c4CCN3C[C@@H]2CC[C@@H]1O [Yohimbine],,50.5%
COC(=O)C1=CO[C@@H](C)[C@H]2CN3CCc4c([nH]c5ccccc45)[C@@H]3C[C@H]12 [Ajmalicine],55.3%,
Cn1cnc2c(ncn2[C@@H]2O[C@H](CO)[C@@H](O)[C@H]2O)c1=N [1-Methyladenosine],12.1%,
N[C@@H](Cc1c[nH]c2ccc(O)cc12)C(=O)O [5-Hydroxytryptophan],,13.7%
C[N+]1(C)CCC[C@H]1C(=O)[O-] [Stachydrine hydrochloride],,11.8%
C[C@H]1CC[C@]2(NC1)O[C@H]1C[C@H]3[C@@H]4CC[C@H]5C[C@@H](O)CC[C@]5(C)[C@H]4CC[C@]3(C)[C@H]1[C@@H]2C [Tomatidine],,55.9%
C[C@H]1CC[C@]2(NC1)O[C@H]1C[C@H]3[C@@H]4CC[C@H]5C[C@@H](O)CC[C@]5(C)[C@H]4CC[C@]3(C)[C@H]1[C@@H]2C [Tomatidine (hydrochloride)],,28.3%
C[C@@H]1CC[C@@]2(OC1)O[C@H]1C[C@H]3[C@@H]4CC[C@H]5C[C@@H](O)CC[C@]5(C)[C@H]4CC[C@]3(C)[C@H]1[C@@H]2C [Tigogenin],11%,
COc1cc(-c2oc3cc(O)cc(O)c3c(=O)c2O)ccc1O [Isorhamnetin],7.4%,
COc1cc2c(cc1O)CC[N+](C)(C)[C@@H]2Cc1ccc(O)cc1 [Lotusine (hydroxide)],0%,
COc1cc(/C=C/C(=O)OC[C@H]2O[C@H](O[C@]3(CO)O[C@H](CO)[C@@H](O)[C@@H]3OC(=O)/C=C/c3cc(OC)c(OC)c(OC)c3)[C@H](O)[C@@H](O)[C@@H]2O)cc(OC)c1O [Tenuifoliside C],19.9%,
CC(C)=CC(=O)C[C@H](C)c1ccc(C)cc1 [ar-Turmerone],53%,
Cc1ccc(C(=O)O)cc1 [p-Toluic acid],6.6%,
CC(=O)c1ccc(C)cc1 [4'-Methylacetophenone],8.7%,
"CC1=COC(=O)[C@H]2[C@@H]1CC[C@@H]2C [4aα,7α,7aα-Nepetalactone]",8.3%,

SMILES,229E Inhibition rate,"229E Inhibition rate (229E Inhibition rate, 24 h)"
CC(=O)CCc1ccc(O[C@@H]2O[C@H](CO)[C@@H](O)[C@H](O)[C@H]2O)cc1 [Raspberry ketone glucoside],19.3%,
C=C[C@H]1CN2CC[C@]3(C(=O)Nc4ccccc43)[C@@H]2C[C@@H]1/C(=C\OC)C(=O)OC [Corynoxeine],15.2%,
CC[C@]12CCCN3CCc4c(n(c5ccccc45)C(=O)C1)[C@@H]32 [Vinburnine],22.5%,
CCOC(=O)C1=C[C@]2(CC)CCCN3CCc4c(n1c1ccccc41)[C@@H]32 [Vinpocetine],50%,
CC[C@]12CCCN3CCc4c(n(c5ccccc45)[C@@](O)(C(=O)OC)C1)[C@@H]32 [Vincamine],16.6%,
C/C=C(/C)C(=O)O[C@H]1c2cc3c(c4c2[C@@]2(CO4)C(=O)C(OC)=C(OC)C=C2C[C@@H](C)[C@H]1C)OCO3 [Heteroclitin D],47.7%,
COc1cc2oc(=O)ccc2cc1CC=C(C)C [Suberosin],15.6%,
COC(=O)CC[C@@H](C)[C@H]1CC[C@H]2[C@@H]3[C@H](O)C[C@@H]4C[C@H](O)CC[C@]4(C)[C@H]3C[C@H](O)[C@]12C [Methyl cholate],54.9%,
COc1c(/C=C/C(=O)c2ccc(O)cc2)ccc(O)c1CC=C(C)C [Licochalcone C],5%,
CC(=O)NCC(=O)O [N-Acetylglycine],10.2%,
COc1c(CC=C(C)C)c(O)cc2oc(=O)c(-c3ccc(O)cc3O)cc12 [Glycycoumarin],5.6%,
CC(C)=CCc1cc2c(cc1O)oc(=O)c1c3ccc(O)cc3oc21 [Psoralidin],43.7%,
COc1c(CC=C(C)C)c(O)cc2oc(=O)c3c4ccc(O)cc4oc3c12 [Neoglycyrol],90.8%,
C[n+]1cccc(C(=O)[O-])c1 [Trigonelline (chloride)],,13.3%
C[C@@H]1C(=O)O[C@H]2[C@H](O)[C@@]34[C@H]5C[C@@H](C(C)(C)C)[C@]36[C@@H](OC(=O)[C@@H]6O)O[C@@]4(C(=O)O5)[C@@]12O [Ginkgolide B],25.6%,
CC1=C2[C@@H](OC1=O)[C@H](O)[C@]13[C@H]4C[C@@H](C(C)(C)C)[C@]15[C@@H](OC(=O)[C@@H]5O)O[C@@]23C(=O)O4 [Ginkgolide K],62%,
C[C@@H]1C(=O)O[C@H]2C[C@@]34[C@H]5C[C@@H](C(C)(C)C)[C@]36[C@@H](OC(=O)[C@@H]6O)O[C@@]4(C(=O)O5)[C@]21O [Ginkgolide A],11.6%,
OC[C@H]1O[C@@](CO)(OC[C@@]2(OC[C@@]3(OC[C@@]4(OC[C@@]5(OC[C@@]6(OC[C@@]7(OC[C@@]8(O[C@H]9O[C@H](CO)[C@@H](O)[C@H](O)[C@H]9O)O[C@H](CO)[C@@H](O)[C@@H]8O)O[C@H](CO)[C@@H](O)[C@@H]7O)O[C@H](CO)[C@@H](O)[C@@H]6O)O[C@H](CO)[C@@H](O)[C@@H]5O)O[C@H](CO)[C@@H](O)[C@@H]4O)O[C@H](CO)[C@@H](O)[C@@H]3O)O[C@H](CO)[C@@H](O)[C@@H]2O)[C@@H](O)[C@@H]1O [Fructo-oligosaccharide DP9/GF8],41%,
CCc1ccc(O)cc1O [4-Ethylresorcinol],19.1%,

SMILES,229E Inhibition rate,"229E Inhibition rate (229E Inhibition rate, 24 h)"
CC(C)=CCC/C(C)=C/CC/C(C)=C/CC/C(C)=C/CC1=C(C)C(=O)c2ccccc2C1=O [Menaquinone-4],4.1%,
CC(C)=CCC1=CC(=O)c2ccccc2C1=O [Deoxylapachol],8.4%,
CC(C)=CCC1=C(O)C(=O)c2ccccc2C1=O [Lapachol],54.4%,
C[C@@H]1O[C@@H](O[C@H]2[C@H](O[C@H]3CC[C@@]4(C)[C@@H](CC[C@]5(C)[C@@H]4CC=C4[C@@H]6CC(C)(C)CC[C@]6(C(=O)O)CC[C@]45C)[C@]3(C)CO)OC[C@H](O)[C@@H]2O)[C@H](O)[C@H](O[C@@H]2O[C@H](CO)[C@@H](O[C@@H]3O[C@H](CO)[C@@H](O)[C@H](O)[C@H]3O)[C@H](O)[C@H]2O)[C@H]1O [Macranthoside B],9.3%,
NCCc1cc(O)c(O)c(O)c1 [5-Hydroxydopamine hydrochloride],11.7%,
O=P(O)(O)OC(CO)CO [β-Glycerophosphate (disodium salt hydrate)],11.7%,
COc1cc(OC)c(CCC(=O)c2ccc(O)cc2)c(OC)c1 [Loureirin B],16%,
"Oc1cc2cc[nH]c2cc1O [5,6-Dihydroxyindole]",1.6%,
CC(=O)O[C@@H]1C[C@H](O)[C@@]23CO[C@@H](O)[C@]1(C)[C@@H]2C[C@@H](O)[C@]1(C)[C@@H]3C(=O)[C@H](OC(C)=O)[C@@]2(C)[C@H](c3ccoc3)C[C@H]3O[C@]321 [Toosendanin],23.4%,
C[C@H](CO[C@@H]1O[C@H](CO)[C@@H](O)[C@H](O)[C@H]1O)[C@H]1CC[C@@]2(CC[C@]3(C)[C@H](CC[C@@H]4[C@@]5(C)CC[C@H](O[C@@H]6O[C@H](CO)[C@@H](O)[C@H](O)[C@H]6O[C@@H]6O[C@H](CO)[C@@H](O)[C@H](O)[C@H]6O)[C@@](C)(CO)[C@@H]5CC[C@]43C)[C@H]2O)CO1 [Hosenkoside B],10.3%,
C[C@@H](CO[C@@H]1O[C@H](CO)[C@@H](O)[C@H](O)[C@H]1O)[C@@H]1CC[C@@]2(CC[C@]3(C)[C@H](CC[C@@H]4[C@@]5(C)CC[C@H](O[C@@H]6O[C@H](CO)[C@@H](O)[C@H](O)[C@H]6O[C@@H]6OC[C@@H](O)[C@H](O)[C@H]6O)[C@@](C)(CO[C@@H]6O[C@H](CO)[C@@H](O)[C@H](O)[C@H]6O)[C@@H]5CC[C@]43C)[C@H]2O)CO1 [Hosenkoside M],10.1%,
C[C@@H](CO[C@@H]1O[C@H](CO)[C@@H](O)[C@H](O)[C@H]1O)[C@@H]1CC[C@@]2(CC[C@]3(C)[C@H](CC[C@@H]4[C@@]5(C)CC[C@H](O[C@@H]6O[C@H](CO)[C@@H](O)[C@H](O)[C@H]6O[C@@H]6O[C@H](CO)[C@@H](O)[C@H](O)[C@H]6O)[C@@](C)(CO[C@@H]6O[C@H](CO)[C@@H](O)[C@H](O)[C@H]6O)[C@@H]5CC[C@]43C)[C@H]2O)CO1 [Hosenkoside K],58.2%,
"O=C(O)Cc1ccc(O)c(O)c1 [3,4-Dihydroxybenzeneacetic acid]",39.5%,
O=C(O)Cc1ccc(O)cc1 [4-Hydroxyphenylacetic acid],52.1%,
O=C(O)C(=O)Cc1ccc(O)cc1 [4-Hydroxyphenylpyruvic acid],21.1%,
CN(C)CC(=O)O [N-Methylsarcosine],11.2%,
COc1cc(/C=C/C(=O)OC(C)C)ccc1O [Isopropyl ferulate],36.5%,
C[C@@H]1O[C@@H](Oc2cc(O)c3c(c2)O[C@H](c2ccc(O)c(O)c2)[C@@H](O)C3=O)[C@H](O)[C@H](O)[C@H]1O [Taxifolin 7-O-rhamnoside],9.6%,
C[C@H](CC[C@@H](O)C(C)(C)O)[C@H]1CC[C@@]2(C)[C@@H]3CC=C4[C@@H](CC[C@H](O)C4(C)C)[C@]3(C)C(=O)C[C@]12C [Bryodulcosigenin],12.5%,
COc1cc2ccc(=O)oc2c(O[C@@H]2O[C@H](CO)[C@@H](O)[C@H](O)[C@H]2O)c1O [Fraxin],10.9%,
